Assay results reported in PubChem BioAssay (Tox21).
Calls of active or inactive are those of the source. Calls follow the shape of the full dose curve.

The compounds below were run against Acetylcholinesterase (Homo sapiens) (UniProt P22303) (assay: Acetylcholinesterase (AChE) small molecule antagonists: enzyme-based qHTS assay with human liver microsomes (AID 1347399; also: nearly all actives have a fitted effect of over 60% in size)). Conditions: Potency: qHTS inhibition; outcome: qHTS inhibition; series mostly up to 115 µM; activity change, negative = inhibition: at the top concentration.
Sequence of Acetylcholinesterase (Homo sapiens) (P22303 whole entry, looked up): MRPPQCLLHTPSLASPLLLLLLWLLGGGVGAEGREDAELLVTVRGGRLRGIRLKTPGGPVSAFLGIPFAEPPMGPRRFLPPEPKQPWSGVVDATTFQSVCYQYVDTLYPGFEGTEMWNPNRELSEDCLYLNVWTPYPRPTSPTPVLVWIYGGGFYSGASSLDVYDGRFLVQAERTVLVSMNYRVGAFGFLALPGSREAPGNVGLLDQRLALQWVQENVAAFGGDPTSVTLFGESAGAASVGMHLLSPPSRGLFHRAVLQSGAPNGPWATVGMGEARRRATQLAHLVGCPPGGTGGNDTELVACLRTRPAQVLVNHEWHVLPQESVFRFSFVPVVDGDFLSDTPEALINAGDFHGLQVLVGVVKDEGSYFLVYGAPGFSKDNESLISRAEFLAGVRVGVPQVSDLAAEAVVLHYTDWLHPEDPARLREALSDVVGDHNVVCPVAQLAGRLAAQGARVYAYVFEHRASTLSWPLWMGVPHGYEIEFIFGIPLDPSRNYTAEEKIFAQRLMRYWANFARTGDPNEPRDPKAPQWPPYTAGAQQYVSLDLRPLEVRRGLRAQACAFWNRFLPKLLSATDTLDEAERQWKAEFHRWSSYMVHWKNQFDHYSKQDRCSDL
Outline: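 Recombinant human AChE (50 mU/mL in the enzyme mix) and human liver microsomes (0.25 mg/mL final) were preincubated with compound and NADPH (0.25 mg/mL final) for 30 min at 37 C. Acetylthiocholine/DTNB was then added; thiocholine was read colorimetrically after 10 min at room temperature.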
% is scaled to controls: 0 for no effect and ±100 for the full control effect.

| SMILES | activity change, negative = inhibition | Potency | outcome |
| --- | --- | --- | --- |
| CC1(C)O[C@@H]2C[C@H]3[C@@H]4CCC5=CC(=O)C=C[C@]5(C)[C@H]4[C@@H](O)C[C@]3(C)[C@]2(C(=O)CO)O1 | -0.318% [at 53 µM] (inactive) | – | – |
| CCCCC(CC)COCCCN (stereo unspecified) | -2.56% (inactive) | – | – |
| Oc1ccc(/C=C/c2cc(O)cc(O)c2)cc1 | – | inactive | – |
| CCCCCCCCC=O | -0.149% (inactive) | – | – |
| NC(=O)c1ccc([N+](=O)[O-])cc1Cl | – | inactive | – |
| Oc1ccc(Cc2ccccc2O)cc1 | – | inactive | – |
| CN1C(C(=O)Nc2ccccn2)=C(O)c2ccccc2S1(=O)=O | – | inactive | – |
| C=CC(=O)OCCOCCOCC | 0.0764% (inactive) | – | – |
| CCCCCCCCCCCCCC(=O)OC(C)C | – | inactive | – |
| CC(C)c1ccc(C(=O)N=C(N)N)cc1S(C)(=O)=O | – | – | inactive |
| Nc1cc([N+](=O)[O-])ccc1O | – | inactive | – |
| O=C(O)c1cc(-c2ccccc2)nc2ccccc12 | – | inactive | – |
| Cn1nnc2c(C(N)=O)ncn2c1=O | -1.51% [at 53 µM] (inactive) | – | – |
| CC(C)CCCC(=O)O | -1.07% (inactive) | – | – |
| O=[N+]([O-])c1ccc(CCO)cc1 | 0.167% (inactive) | – | – |
| CCCC1C(CC)=CC(CC)=CN1c1ccccc1 (stereo unspecified) | -0.164% (inactive) | – | – |
| COc1ccc(C(=O)CC(=O)c2ccc(C(C)(C)C)cc2)cc1 | – | inactive | – |
| NC(N)=NS(=O)(=O)c1ccc(N)cc1 | -2.94% [at 53 µM] (inactive) | – | – |
| CN1CCN(N)CC1 | -3.69% [at 53 µM] (inactive) | – | – |
| C=CC(=O)NC(C)(C)CS(=O)(=O)O | – | inactive | – |
| Nc1ccccc1N | – | inactive | – |
| CCCCC(CC)COC(=O)CCCCC(=O)OCc1ccccc1 (stereo unspecified) | -0.146% (inactive) | – | – |
| CCN(CC)CCSC(=O)C(c1ccccc1)c1ccccc1 | 0.443% [at 53 µM] (inactive) | – | – |
| CNC(=O)N(c1ccccc1)c1ccccc1 | 0% (inactive) | – | – |
| CN(C)CCN1CCOCC1 | 0.217% (inactive) | – | – |
| C1CSCCS1 | -1.5% (inactive) | – | – |
